The text below walks through data of PubChem BioAssay (NCI).

Where “and” joins values, the source holds several entries; their conditions need not be identical. Identical values can stand only once. Compounds without any hit were thinned out: in the full panel of roughly 79,000, 15% have a hit. Calls of active or inactive are those of the source. Rule as the data show it: active = growth inhibition above about 70%; inactive = the rest.

The nature of this experiment: NCI Yeast Anticancer Drug Screen. Data for the bub3 strain (AID 167). As to conditions: S. cerevisiae bub3 mutant strain, at 50.0 µM (retest, dose inferred, filed as 5.0), active compounds read high. In outline: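 Inhibition values come from growth of compound-treated mutant yeast normalised to vehicle-treated controls.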
With `O=[N+]([O-])c1cc[n+]([O-])cc1`, the growth inhibition is 13% (inactive) and 33% (inactive). The result for `CC1(C)CC(=O)C(/C=N/c2nc(-c3ccccc3)cs2)=C(O)C1` reads 19% (inactive); that for `Nc1nc(N)c2nc(CNc3ccc(C(=O)NC(CCC(=O)O)C(=O)O)cc3F)cnc2n1` (stereo not drawn), 82% (active); that for `COC(=O)CC1(O)C(/C=C/c2ccccc2)C(C(=O)OC)C(=O)C(C(=O)OC)C1C(=O)OC` (stereo not drawn), 6% (inactive). The result for `CC(C)(C)c1ccc(NS(=O)(=O)c2ccc(N)cc2)cc1` reads -8% (inactive); that for `CCN(CC)CCNc1ccc([N+](=O)[O-])c2nc3ccccc3c(N)c12`, 20% (inactive); that for `CCCCN(CCCC)C(=O)/C=C/c1ccccc1`, 76% (active). The result for `O=c1[nH]c(-c2ccccc2)nc2c1sc1nc3ccccc3n12` reads 7% (inactive); that for `O=[N+]([O-])c1ccc2c(c1)/C(=N/N=C1c3ccccc3Cc3ccccc31)c1cc([N+](=O)[O-])cc([N+](=O)[O-])c1-2`, 98% (active).

With `CC(C)C(C)/C=C\C(C)C1CCC2C3=CC=C4CC(O)CCC4(C)C3CCC21C` (stereo not drawn), the growth inhibition is 99% (active). The result for `O=C1Nc2ccc(Br)cc2C1=Nc1ccc2c(c1)OCO2` reads 73% (active); that for `CCCCOCn1c(=O)[nH]c(=O)c2cc(Br)ccc21`, 92% (active); that for `Cc1ccc(S/C(=C\C(=O)O)c2ccccc2)cc1`, 66% (inactive). Turning to `O=[N+]([O-])/C=C/c1cc(Cl)c(/C=C/[N+](=O)[O-])cc1Cl`, the growth inhibition is 96% (active). Regarding `Cc1cc(S(=O)(=O)Nc2nnc3cnc4ccccc4n23)c(S)cc1Cl`, the growth inhibition was 70% (active). In the case of `O=C(/C=C/c1cc(Cl)cc(Cl)c1O)c1cccc(O)c1`, the growth inhibition is 97% (active). The result for `NC1CCCCC1N.Nc1c(N=Nc2ccc(-c3ccc(N=Nc4cc(S(=O)(=O)[O-])c5ccccc5c4N)cc3)cc2)cc(S(=O)(=O)[O-])c2ccccc12.[OH3+].[OH3+].[Pt+4]` reads 83% (active). For `COC(=O)CCC(NC(=S)N/N=C(\C)c1ccccn1)C(=O)OC` (stereo not drawn), the growth inhibition was 84% (active). In the case of `NC(=O)C(=O)NNc1ccccc1`, the growth inhibition is 66% (inactive). Take `COc1cc(C2SCC(=O)N2c2ccc(-c3ccc(-n4c(-c5ccccc5)nc5ccccc5c4=O)cc3)cc2)ccc1O` (stereo not drawn): the growth inhibition was 69% (inactive). For the molecule `COc1ccc(/C=C/c2sc3ccccc3[n+]2CCCCI)cc1OC`, the growth inhibition was 97% (active).

`Cc1c(C(C)C)cc(OCCO)cc1C(C)C`: the growth inhibition is -6% (inactive).

For the molecule `Cc1cc(NCCCCCCCCNc2cc(C)nc3cc(N)ccc23)c2ccc(N)cc2n1`, the growth inhibition is 99% (active). The result for `C=C(Cl)COC(=O)Nc1cccc(Cl)c1` reads 18% (inactive); that for `CC(=O)OC1CC2C(C)(C)C(=O)C=C[C@]2(C)C2CCC3(C)C(=CCC3[C@H](CO)C[C@H](O)C(=O)C(C)(C)O)[C@]12C` (stereo partly drawn), 50% (inactive). Take `COc1ccc(/C=C/C(=O)c2ccccc2)cc1OC`: the growth inhibition is 88% (active). The value for `COc1c(O)c(C=O)c(Br)c(C=O)c1O` was 98% (active). The result for `O=[N+]([O-])c1cc(Cl)cnc1Br` reads -70% (inactive). For the molecule `Cc1ccc2c(c1)C1(SC(C)C(=O)N1c1ccc(Cl)cc1)C(=O)N2` (stereo not drawn), the growth inhibition is 88% (active). The result for `COc1cc(CSc2ccc(O)cc2)cc(O)c1O` reads 14% (inactive); that for `Cc1ccc2c3ccc4c(c3n(C)c2c1)C(=O)C=CC4=O`, 80% (active); that for `O=C(Nc1ccc(Cl)cc1)Nc1nnc2nc(C(C(=O)c3cccc([N+](=O)[O-])c3Cl)c3nc4nnc(NC(=O)Nc5ccc(Cl)cc5)n4[nH]c3=O)c(=O)[nH]n12`, 22% (inactive). As to `O=C(O)C1CC(c2ccccc2)=NN1c1ccccc1` (stereo not drawn), the growth inhibition was 78% (active). In the case of `CCCCc1ccc(-n2c(C)c(COC(=O)NC)c(COC(=O)NC)c2C)cc1`, the growth inhibition is 4% (inactive). The value for `CCC(=O)c1cc(C(=O)C(=S)SC)cc(C(=O)C(=S)SC)c1` was 68% (inactive). For the molecule `CCn1c(O)c(C=Nc2ccccc2)s/c1=N/Nc1nc(-c2ccccc2)cs1`, the growth inhibition was 74% (active).

Take `Cc1ccccc1N=C(NO)c1ccccc1`: the growth inhibition is 37% (inactive). With `Cc1nc2ccccc2nc1NNc1ccccc1`, the growth inhibition is 44% (inactive).
